Hits are enriched below; roughly 2.2% of the tested compounds scored in any of these assays.
ATXN viability: Viability Counterscreen for Primary qHTS for Inhibitors of ATXN expression; 0.49% of 400,000 active; Potency, µM (top dose mostly 56.7 µM), hits mostly cytotoxic; S2 cells (HEK-293 line with an ATXN2-luciferase reporter) viability, CellTiter-Fluor protease fluorescence, 24 h; AID 651635, 2014; further: potency means the concentration at half of the fitted maximal effect; nearly all actives have a fitted effect of over 40% in size
ATXN2 expr inh: Primary qHTS for Inhibitors of ATXN expression; HEK-293 ATXN2-luciferase reporter, luminescence, 24 h; Potency, µM (titrated, usually from 57 µM), for the others: at the highest dose activity change, negative = inhibition, usual class: inhibitors; 0.72% of 360,000 active; AID 1745845, 2022; further: potency means the concentration at half of the fitted maximal effect; on the % scale 0 is the no-effect control and ±100 the full control effect; nearly all actives have a fitted effect of over 55% in size
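qHTS (up to 57 uM final) was run with 24 h compound exposure of reporter cells at 37 °C. Each well was multiplexed: SteadyGlo luminescence measured ATXN2-luciferase expression after a fluorogenic Gly-Phe-AFC viability readout (25 uM final).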
TGFb inhibitor: qHTS for Inhibitors of TGF-b | HepG2 CAGA-GFP TGF-b/SMAD3 reporter, GFP fluorescence, 18 h; TGF-beta stimulated, 500 pg/mL final | Potency, µM (series often up to 46.1 µM), without a hit: at the top dose activity, negative = inhibition, actives largely listed as inhibitors | 1.2% of 410,000 active | AID 588855, 2011; further: potency means the concentration at half of the fitted maximal effect; on the % scale 0 is the no-effect control and ±100 the full control effect; nearly all actives have a fitted effect of over 65% in size
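GFP signal (ex488/em500-530) from TGF-beta-stimulated HEPG2 CAGA-GFP cells, 500 pg/mL final, 18 h at 37 degrees C in DMEM plus 1% FBS, normalized to unstimulated and DMSO-stimulated controls.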
HepG2 tox: qHTS for Inhibitors of TGF-b: Cytotox Counterscreen | HepG2 CAGA-GFP viability, ATP luminescence, 18 h | AID 588856, 2011 | 0.76% of 410,000 active | Potency, µM (doses to about 46.1 µM), without a hit: at the highest dose activity change, negative = cytotoxicity, most hits filed as cytotoxic; further: potency means the concentration at half of the fitted maximal effect
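HepG2 CAGA-GFP cells (1000/well, DMEM with 1% FBS) received compound, then TGF-beta at 500 pg/mL final, and were incubated 18 hours at 37 degrees C. Viability was read by CellTiter-Glo luminescence. Media-only wells were set as complete cell-killing and DMSO as no toxicity.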
IDH1 R132H inh: qHTS for Inhibitors of mutant isocitrate dehydrogenase 1 (IDH1): qHTS | Isocitrate dehydrogenase [NADP] cytoplasmic (Homo sapiens), O75874 | AID 602179, 2012 | 0.093% of 390,000 active | Potency, µM (top dose mostly 76.6 µM), for the others: at the highest dose activity change, negative = inhibition, actives largely listed as inhibitors | IDH1-R132H enzyme, NADPH consumption, diaphorase/resazurin fluorescence; further: potency means the concentration at half of the fitted maximal effect; on the % scale 0 is the no-effect control and ±100 the full control effect; nearly all actives have a fitted effect of over 65% in size
Target sequence (O75874 whole entry R132H, stated change not applied): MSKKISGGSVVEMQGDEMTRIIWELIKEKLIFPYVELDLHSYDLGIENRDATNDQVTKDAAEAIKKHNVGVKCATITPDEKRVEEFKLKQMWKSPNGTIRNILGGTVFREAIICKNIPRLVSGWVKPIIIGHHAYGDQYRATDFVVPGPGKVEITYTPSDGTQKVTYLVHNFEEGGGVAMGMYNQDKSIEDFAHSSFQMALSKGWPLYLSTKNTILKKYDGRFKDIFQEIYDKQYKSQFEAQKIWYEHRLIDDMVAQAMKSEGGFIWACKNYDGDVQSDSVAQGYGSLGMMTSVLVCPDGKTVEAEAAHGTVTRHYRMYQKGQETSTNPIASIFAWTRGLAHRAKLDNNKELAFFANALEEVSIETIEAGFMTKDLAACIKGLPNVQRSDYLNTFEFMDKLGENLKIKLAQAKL
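IDH1-R132H (0.5 ug/mL) preincubated 30 min with compound, then NADPH (0.016 mM) and alpha-KG (2 mM) added; 80 min at RT, pH 7.5. Remaining NADPH coupled via diaphorase/resazurin to fluorescence (540/590 nm); concentration-response curves normalized to no-enzyme control.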
LDHA block: qHTS assay for inhibitors of human lactate dehydrogenase. L-lactate dehydrogenase A chain (Homo sapiens), P00338. purified LDHA, NADH/diaphorase-resazurin fluorescence; active compounds read low. activity change, % (values are at about 110 or 230 µM). 0.15% of 480,000 active. AID 1347041, 2019; in the data active means activity change below about -30%; inconclusive means mostly about -25% to -30%;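 further: plate controls were DMSO wells for no effect and wells without enzyme for full effect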
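Remaining NADH was detected by diaphorase (0.133 mg/mL) converting 37 µM resazurin to fluorescent resorufin, read at 0 and 20 minutes. The preceding 5-minute room-temperature reaction used 2 nM LDHA, 0.2 mM sodium pyruvate and 0.06 mM NADH at pH 7.4.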
Resorufin autofl: qHTS for Inhibitors of mutant isocitrate dehydrogenase 1 (IDH1): Cherrypicks Autofluorescence Interference; shares compounds with IDH1 R132H inh; Resorufin detection reagent fluorescence interference, cell-free; inhibition of signal, % at 51.2 µM; 750 tested, under 10 active; AID 623980, 2012;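 further: 0% = wells with normal resorufin and full inhibition = wells lacking resorufin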
WT IDH1 inh: qHTS for Inhibitors of mutant isocitrate dehydrogenase 1 (IDH1): Cherrypicks in WT IDH1; WT IDH1 enzyme, NADPH diaphorase/resazurin fluorescence; 9% of 750 active; AID 623995, 2012; Potency, µM (highest dose often 115 µM), inactives show at the highest dose activity change, negative = inhibition, actives largely listed as inhibitors; shares compounds with IDH1 R132H inh;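 further: potency means the concentration at half of the fitted maximal effect; 0% = full WT IDH1 enzyme control and full inhibition = no enzyme wells; nearly all actives have a fitted effect of over 55% in size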
Target sequence (O75874 whole entry, looked up): as the sequence (O75874 whole entry R132H, stated change not applied) above, with H132R counted along it
IDH1 R132H conf: qHTS for Inhibitors of mutant isocitrate dehydrogenase 1 (IDH1): Confirmation of Cherrypicks | shares compounds with IDH1 R132H inh | IDH1 R132H enzyme, NADPH diaphorase/resazurin fluorescence | Potency, µM (top dose mostly 76.6 µM), for inactives: at the highest dose activity change, negative = inhibition, most hits filed as inhibitors | 83% of 750 active | AID 624002, 2012; further: potency means the concentration at half of the fitted maximal effect; nearly all actives have a fitted effect of over 50% in size
Numbers without * were called inactive; i = inactive; ? = inconclusive; / = not tested or not shown; [ ] = dose if it differs, or a comment. Unless noted, the call rests on the fitted dose curve; in most records, active means well fitted curve in the direction sought with a large enough effect; inconclusive means small, poorly fitted or top-dose-only effect, or another doubt; inactive means no such curve, though single readings can be large; an effect the other way counts as inactive or inconclusive.

SMILES | ATXN viability | ATXN2 expr inh | TGFb inhibitor | HepG2 tox | IDH1 R132H inh | LDHA block | Resorufin autofl | WT IDH1 inh | IDH1 R132H conf
COc1ccc(N(C(=O)c2ccco2)C(C(=O)NC2CCCC2)c2cccs2)cc1 (configuration not stated) | i | 7.6%[11.3 µM] | 44.3% | 32.0% | ? | -3.9 | -1.3 | -6.9% | ?
Cc1ccc(NC(=O)c2cc(S(=O)(=O)NCCc3ccccc3)ccc2F)cc1Cl | i | -9.8% | -1.1% | -57.1% | 3.2% | -4.5 | / | / | /
CC(C)C1Cc2[nH][nH]c(=O)c2C(C2CC2)O1 (configuration not stated) | i | 1.6% | / | / | / | 3.6 | / | / | /
CC(=O)Nc1cccc(-n2cc3c(c2-c2ccccc2Cl)c(=O)n(C)c(=O)n3C)c1 | / | / | -13.8% | -11.2% | ? | -1.8 | 0.3 | 0.4% | 39.8µM*
CCOC(=O)c1oc2cc(OC(=O)c3ccco3)ccc2c(=O)c1-c1ccc(OC)c(OC)c1 | / | / | / | / | / | -0.4 | / | / | /
Cc1ccc(N(C(=O)c2ccco2)C(C(=O)NC2CCCC2)c2ccco2)c(C)c1 (configuration not stated) | i | 0.6% | 8.1% | -4.0% | ? | -7.6 | 3.9 | 0.1% | 20µM*
Cc1nc(-c2ccc(F)cc2)c(CC(=O)N(C)CC(=O)Nc2ccccc2Cl)s1 | i | -4.3% | -22.3% | -11.3% | 1.9% | -2.6 | / | / | /
O=C(NC1CCCC1)C(c1ccc(F)cc1)N(C(=O)Cc1cccs1)c1ccc2c(c1)OCCO2 (configuration not stated) | i | -0.5% | 3.0% | 1.8% | 10.4µM* | -4.3 | 6.2 | -8.5% | 6.31µM*
Cc1ccc2nc(N(Cc3cccnc3)C(=O)COc3ccccc3)sc2c1 | / | / | 0.1% | -1.6% | -28.4% | -2.0 | / | / | /
CC(=O)Nc1nc2c(s1)CCc1ccccc1-2 | ? | / | -5.1% | 0.7% | 2.2% | -2.8 | / | / | /
COc1ccc(-c2csc(NC(=O)c3ccco3)n2)cc1 | i | 45.7% | 0.0% | -39.2% | 0.0% | 0.5 | / | / | /
CCn1c(=O)c2cc(C(=O)N(C)c3ccccc3F)sc2c2ccccc21 | ? | 0.6% | 16.6% | -23.1% | ? | -3.9 | -6.8 | -0.7% | 28.2µM*
Cc1ccc(C(C(=O)NC2CCCC2)N(C(=O)Cc2cccs2)c2ccc(C)c(C)c2)o1 (configuration not stated) | i | -23.9% | ? | -52.2% | 5.21µM* | 0.3 | -0.8 | 3.7% | 4.47µM*
CCN1CCN(C(C(=O)NC2CCCCC2)C2CC2)CC1 (configuration not stated) | i | -1.2% | -11.2% | 4.6% | / | -1.9 | / | / | /
CC(C)Cc1nnc(NC(=O)c2ccc3c(ccn3C)c2)s1 | / | / | / | / | / | 6.5 | / | / | /
COc1ccc(N(C(=O)Cn2cnc3ccccc32)C(C(=O)NC2CCCCC2)c2ccccc2)cc1 (configuration not stated) | i | 0.4% | ? | -6.5% | 9.27µM* | -0.6 | 1.1 | -5.5% | 2.82µM*
CCCCn1c(-c2ccc(C)cc2)c(C)n2c3c(=O)n(C)c(=O)n(C)c3nc12 | i | -9.5% | 1.5% | -16.3% | ? | -2.9 | -8.3 | -15.7% | 11.2µM*
COc1cc2c(-c3ccc4cc[nH]c4c3)c(-c3ccsc3)oc(=O)c2cc1OC | i | 23.4% | ? | 0.7% | ? | -1.0 | -8.4 | -1.1% | 11.2µM*
O=C(O)/C(=C\c1cccs1)c1ccc(F)cc1 | i | / | -4.0% | 16.9% | -3.1% | 0.6 | / | / | /
CSC1=NC(=O)/C(=C/c2ccc(SC)cc2)S1 | ? | ? | -1.2% | -14.7% | 35.5µM* | -5.7 | -3.0 | 70.8µM* | 39.8µM*
CC(C)(C)c1cc(C(=O)NNC(=O)Nc2ccccc2)n(Cc2ccccc2)n1 | ? | / | -25.6% | -27.7% | -5.3% | -3.3 | / | / | /
O=c1c2ccccc2sn1-c1ccc(S(=O)(=O)N2CCOCC2)cc1 | / | / | -26.0% | -20.0% | / | 3.3 | / | / | /
CCOC(=O)c1c(-c2ccc(C)o2)csc1NC(=O)CN(C)CC(=O)Nc1ccc(C)cc1 | ? | ? | -6.4% | -52.9% | ? | 2.2 | -0.7 | -9.1% | 14.1µM*
COc1ccc(CNC(=O)CN(c2ccc(C)cc2)S(=O)(=O)c2c(C)n[nH]c2C)cc1 | i | 6.7% | ? | -23.5% | -3.0% | -13.8 | / | / | /
COc1ccc(S(=O)(=O)N=Nc2c(O)[nH]c3ccccc23)cc1 | i | 5.2% | ? | 4.8% | 52.1µM* | -4.3 | -1.4 | 143.3% | ?
O=C(Nc1ccc(Cl)c(C(F)(F)F)c1)c1ccc(Cl)cc1Cl | / | / | / | / | / | -19.3 | / | / | /
COc1ccc(-c2c(-c3ccsc3)oc(=O)c3cc(OC)c(OC)cc23)cn1 | ? | 12.0% | -15.7% | -13.4% | 28.2µM* | 2.1 | 0.0 | -2.9% | 8.91µM*

Screens (PubChem)
